We go through 5 compounds from PubChem BioAssay.

“And” between values parts separate entries of the source, which are not always exact repeats. Equal values may be shown once. The source made the active and inactive calls.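 The calls were made as follows, unless noted: active = thallium flux through the channel raised or lowered by more than 3 SD from vehicle-only wells, actives on both sides; inactive = the rest.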

A short description of test [1]: stimulators of nuclear beta-catenin in C2C12, primary screen, imaging, WNT3A-conditioned medium, mouse C2C12, NPC library (AID 1117326; in the data active = nuclear beta-catenin stimulation mostly above about 4.2%, no sharp cut-off; inactive = mostly below about 10%). The following applies: stronger effect = higher value.
Test [2] is described as follows: stimulators of insulin release from INS-1E, primary screen, cell-based, 5 mM glucose, NPC library (AID 1117329;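 active = compound raises insulin release from rat beta cells at 5 mM glucose, no numeric limit stated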). The conditions noted are these: rat INS-1E insulin secretion, at 10 µM, stronger effect = higher value.
Test [3] is described as follows: growth inhibition of GSK3B-pretreated HCT116 cells – cell-based, CellTiter-Glo, 0.2 to 20 µM (AID 1117336;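 active = compounds lowering colon cancer cell viability after pretreatment blocking the GSK3B kinase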). The conditions noted are these: HCT116 viability after GSK3B inhibitor, at 20 µM, stronger effect = higher value. On the technique in general: ATP-based viability assays read luminescence as a measure of living cells.
The nature of test [4]: inhibition of endothelial tube formation, primary screen, imaging, VEGF stimulated, CD31 staining, tube area, NPC library (AID 1117340;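 active = compound that reduces growth-factor-driven endothelial tube area in a mixed cell culture, no cutoff stated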). The following applies: VEGF-stimulated ADSC/ECFC co-culture, at 10 µM, stronger effect = higher value.
Test [5] can be described thus: glucagon-like peptide 1 release enhancers, primary assay, NCI-H716 cell line, NPC library (AID 1117341;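 active = compound raises GLP1 secretion from the human gut endocrine cells, with no numeric limit stated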). The following applies: NCI-H716 cells, at 10 µM, stronger effect = higher value.
The nature of test [6]: HCT116 colon cancer cell growth inhibition, primary screen, CellTiter-Glo luminescence, NPC library (AID 1117342;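 active = compounds that lower survival of HCT116 colon cancer cells in the luminescence readout, no numeric limit stated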). The following applies: at 20 µM (top of the series).
The nature of test [7]: CellTiter-Glo luminescent readout of SW480 viability loss, NPC library primary (AID 1117343;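 active = compounds that lower viability of the colon cancer cells in the luminescence readout, with no numeric limit stated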). The conditions noted are these: CellTiter-Glo luminescence; at 20 µM (top of the series).
A short description of test [8]: decreased DLD-1 cellular survival, CellTiter-Glo luminescent readout, NPC compound collection, primary HTS (AID 1117346;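 active = compounds that lower survival of DLD-1 colon cancer cells in the luminescence readout, no cutoff given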). The following applies: DLD-1 viability, CellTiter-Glo luminescence; at 20 µM (top of the series).
Test [9] has as its target 6-phosphogluconate dehydrogenase, decarboxylating (Homo sapiens) (UniProt P52209). The test is described as follows: 6PGD enzyme inhibitors, primary screen, biochemical, human, recombinant enzyme, NADPH absorbance (AID 1159550;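 active = at least 20% inhibition of 6-phosphogluconate dehydrogenase activity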). The conditions noted are these: recombinant 6PGD, NADPH absorbance 341 nm; at 10 µM; stronger effect = higher value.
Test [10] can be described thus: modulation of C. elegans fzo-1 (AID 1259413; call rule not given here;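 also: fzo-1 mutant C. elegans worms in liquid wells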). The following applies: C. elegans fzo-1 modulator screen, mean read-out; stronger effect = higher value.
A short description of test [11]: differential killing of epithelial or mesenchymal cells, primary screen, imaging, PC-3E GFP, TEM4-18 mCherry, co-culture (AID 1345086;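 active = compounds killing one labelled cell type while sparing the other, by normalised counts and ratio limits, not self-fluorescent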;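 as to all read-outs here: cells exposed to compound for 72 h before imaging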;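 as to red/green cell ratio (normalised): normalised mesenchymal count divided by normalised epithelial count so high means epithelial killing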). The conditions noted are these: imaging cell counts, at 1 µM; for red/green cell ratio (normalised): actives lie on both sides, counts scaled to control wells, 1 = unselective.
Test [12] can be described thus: sensitizers of A549 cells to miR-34 induction, primary screen, imaging, A549 dox-inducible miR-34, nuclei and caspase counts (AID 1347080;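 active = compounds whose cell count with miR-34 switched on is under 0.7 times the count with it off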). The conditions noted are these: A549 miR-34 inducible, Hoechst nuclei count, 48 h.
Test [13] in a line: survival rescue of mitochondrial mutant cells in low glucose, primary screen, MELAS cybrids, Rieske KO mouse fibroblasts, CellTiter-Glo (AID 1508586;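 active = mean z-score across replicates of 1.96 or higher in either the MELAS or the Rieske mutant cell line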;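 also: z relative to plate mean and SD of compound and empty wells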).
Test [14] deals with NAD(+) hydrolase SARM1 (Homo sapiens) (UniProt Q6SZW1). The experiment in a line: SARM1 TIR NADase inhibitors, cell lysate, NAD-Glo luminescence (AID 1508614;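 active = compound whose remaining NAD level is above about 45 nM, limit read from the data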;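 also: higher remaining NAD means stronger inhibition of SARM1 NADase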). The following applies: SAM-TIR HEK293T lysate NADase, at 1 µM, stronger effect = higher value.
Chain of NAD(+) hydrolase SARM1 (Homo sapiens) (Q6SZW1 whole entry, looked up, the tested form may be a part): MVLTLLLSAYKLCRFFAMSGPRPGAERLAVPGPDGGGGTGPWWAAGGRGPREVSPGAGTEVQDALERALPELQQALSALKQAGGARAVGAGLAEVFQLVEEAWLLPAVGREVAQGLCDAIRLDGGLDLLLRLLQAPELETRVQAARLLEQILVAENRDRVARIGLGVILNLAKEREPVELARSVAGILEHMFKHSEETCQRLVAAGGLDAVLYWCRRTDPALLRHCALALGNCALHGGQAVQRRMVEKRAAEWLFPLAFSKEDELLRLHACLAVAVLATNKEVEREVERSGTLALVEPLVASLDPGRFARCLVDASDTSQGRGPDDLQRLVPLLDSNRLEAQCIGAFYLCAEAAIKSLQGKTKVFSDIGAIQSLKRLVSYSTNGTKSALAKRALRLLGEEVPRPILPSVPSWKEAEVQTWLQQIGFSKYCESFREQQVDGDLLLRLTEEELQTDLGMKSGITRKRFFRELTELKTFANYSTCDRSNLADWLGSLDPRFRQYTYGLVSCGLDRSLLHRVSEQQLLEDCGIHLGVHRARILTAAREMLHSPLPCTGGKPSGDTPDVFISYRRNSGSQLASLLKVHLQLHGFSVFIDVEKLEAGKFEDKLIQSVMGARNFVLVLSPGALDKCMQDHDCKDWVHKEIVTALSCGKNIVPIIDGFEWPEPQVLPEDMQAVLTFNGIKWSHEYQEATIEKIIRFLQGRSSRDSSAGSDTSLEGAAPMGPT
Test [15] addresses Mitogen-activated protein kinase 7 (Homo sapiens) (UniProt Q13164). The test is described as follows: ERK5 transactivation activators in reporter cells, primary screen, cell-based, HTS (AID 1508626;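 active = luciferase signal above three times the same-plate solvent-only control wells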;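 also: luciferase driven by Gal4-ERK5 fusion binding five Gal4 sites before minimal TATA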). The conditions noted are these: HeLa Gal4-ERK5 transactivation, 18 h, at 5 µM, stronger effect = higher value.
The next test deals with F380Y. The test is described as follows: modulators of BK channel variants, profiling panel, selectivity assay, cell-based, U2OS BacMam, thallium flux, beta subunits (AID 1259406).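 Also: initial slope of Thallos dye fluorescence rise after thallium is added; log ratio against the mean of 0.3% DMSO vehicle wells on the same plate.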 The following applies: at 30 µM.
Another test concerns F380Y/beta1. The description is as above. The following applies: at 30 µM.
Another test deals with F380Y/beta2Delta. The test is described as above. The conditions noted are these: at 30 µM.
[16] abbreviates: measured here: epithelial PC-3E GFP cell survival.
Where [17] appears, read: measured here: mesenchymal TEM4-18 mCherry cell survival.
The mark [18] stands for this setting: MELAS cybrid survival, CellTiter-Glo 48 h, stronger effect = higher value.
Where [19] appears, read: Rieske KO mouse fibroblast survival, CellTiter-Glo 72 h.

Chain of 6-phosphogluconate dehydrogenase, decarboxylating (Homo sapiens) (P52209 whole entry, looked up): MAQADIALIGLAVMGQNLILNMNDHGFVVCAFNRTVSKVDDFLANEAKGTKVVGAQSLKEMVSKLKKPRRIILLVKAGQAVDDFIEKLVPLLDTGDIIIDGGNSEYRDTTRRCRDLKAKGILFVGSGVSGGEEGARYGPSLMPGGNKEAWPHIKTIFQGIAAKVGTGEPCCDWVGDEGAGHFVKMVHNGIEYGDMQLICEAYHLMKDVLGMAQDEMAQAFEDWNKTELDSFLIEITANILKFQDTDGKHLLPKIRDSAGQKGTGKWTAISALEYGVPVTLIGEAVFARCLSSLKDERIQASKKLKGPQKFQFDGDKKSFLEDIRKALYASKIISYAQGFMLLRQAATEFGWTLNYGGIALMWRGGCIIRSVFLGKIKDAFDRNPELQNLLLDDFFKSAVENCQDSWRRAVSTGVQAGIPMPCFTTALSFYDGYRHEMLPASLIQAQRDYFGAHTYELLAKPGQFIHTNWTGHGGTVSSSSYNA
Chain of Mitogen-activated protein kinase 7 (Homo sapiens) (Q13164 whole entry, looked up, the tested form may be a part): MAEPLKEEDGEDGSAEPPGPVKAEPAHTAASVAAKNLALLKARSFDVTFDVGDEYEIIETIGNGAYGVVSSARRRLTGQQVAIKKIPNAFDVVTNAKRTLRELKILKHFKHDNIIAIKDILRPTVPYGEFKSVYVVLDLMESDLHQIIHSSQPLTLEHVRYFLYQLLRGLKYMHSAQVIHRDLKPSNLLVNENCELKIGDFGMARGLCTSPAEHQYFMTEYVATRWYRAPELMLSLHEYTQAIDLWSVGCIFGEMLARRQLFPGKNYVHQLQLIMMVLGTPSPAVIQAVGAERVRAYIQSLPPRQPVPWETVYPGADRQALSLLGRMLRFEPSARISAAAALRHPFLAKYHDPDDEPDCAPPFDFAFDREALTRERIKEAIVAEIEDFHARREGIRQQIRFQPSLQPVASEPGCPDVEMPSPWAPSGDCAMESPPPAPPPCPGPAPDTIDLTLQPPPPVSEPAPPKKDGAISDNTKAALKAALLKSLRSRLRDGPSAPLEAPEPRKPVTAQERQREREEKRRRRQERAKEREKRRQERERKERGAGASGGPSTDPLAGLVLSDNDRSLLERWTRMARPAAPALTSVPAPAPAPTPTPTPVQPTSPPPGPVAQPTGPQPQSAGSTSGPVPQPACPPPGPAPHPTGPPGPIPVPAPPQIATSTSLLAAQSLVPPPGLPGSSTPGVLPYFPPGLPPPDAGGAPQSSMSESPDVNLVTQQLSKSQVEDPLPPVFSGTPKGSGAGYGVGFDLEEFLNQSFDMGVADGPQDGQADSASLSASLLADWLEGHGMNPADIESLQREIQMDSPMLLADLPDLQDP

As to `CCOC(=O)[C@H](CCc1ccccc1)N[C@H]1CCc2ccccc2N(CC(=O)O)C1=O`, the nuclear beta-catenin stimulation in [1] (at 10 µM) is 27.7% (inactive); in [1] (stimulation, at 2 µM), 2.2%. The insulin secretion stimulation in test [2] was 1.1% (inactive). Also, the viability decrease in [3] is -40.3% (inactive). In addition, the tube area decrease in [4] is 33.7% (inactive). For the same compound, the GLP1 secretion stimulation in [5] is 16.1% (inactive). For the same compound, in test [6], the inhibition of viability was 51.1% (active). The viability decrease (inhibition) in test [7] is 102% (active); in [8] it was 44.2% (inactive). In test [9], the inhibition is -6.81% (inactive). Further, the mean signal in test [10] is 261 (inactive). The red/green cell ratio (normalised) in test [11] is 0.73 (inactive). For the same compound, the normalised cell number in test [11] (setting [16]) turned out to be 1.36; in test [11] (setting [17]), 0.98. For the same compound, the fold change is 0.89 (inactive) and 0.936 (inactive) in test [12] (stronger effect = lower value, cell number ratio, induced over uninduced); 2.29 and 1.38 in test [12] (measured here: relative caspase fold change +Dox/-Dox). Besides, the cell count is 9000 and 10300 in [12] (measured here: total cells with miR-34 induction, stronger effect = lower value); 10100 and 11000 in test [12] (measured here: total cells without miR-34 induction). Besides, the z-score in test [13] (setting [18]) is 0.369 (inactive); in [13] (setting [19]) it was 0.328. The remaining NAD in test [14] was 10 nM (inactive). Also, in test [15], the luciferase signal is 92 AU (inactive). In addition, the log fold change Tl+ flux in the test with F380Y was -0.0356 (inactive); in the test on F380Y/beta1 it was 0.0148 (inactive); in the test with F380Y/beta2Delta it was -0.052 (inactive).

With `CC1=C(CC(=O)O)c2cc(F)ccc2/C1=C\c1ccc(S(C)=O)cc1` (stereo not drawn), the nuclear beta-catenin stimulation is -1.5% (inactive) in [1] (at 10 µM) and 0.2% in test [1] (stimulation, at 2 µM). The insulin secretion stimulation in [2] is 0.2% (inactive). Also, in [3], the viability decrease was -51.5% (inactive). Besides, the tube area decrease in test [4] was 15.7% (inactive). Also, the GLP1 secretion stimulation in test [5] is -1.1% (inactive). Also, the inhibition of viability in test [6] is -9.1% (inactive). The viability decrease (inhibition) was 15% (inactive) in test [7] and -23.3% (inactive) in test [8]. Also, in test [9], the inhibition is 2.79% (inactive). In addition, the mean signal in test [10] was 230 (inactive). Further, the red/green cell ratio (normalised) in test [11] was 1.2 (inactive). Moreover, the figures for the normalised cell number in test [11] (setting [16]) and in [11] (setting [17]) were 0.35 and 0.43, respectively. Further, the z-score is -0.637 (inactive) in test [13] (setting [18]) and 0.215 in test [13] (setting [19]). The remaining NAD in [14] was 10 nM (inactive). Also, the luciferase signal in [15] is 56 AU (inactive). In addition, the log fold change Tl+ flux in the test with F380Y was 0.0356 (inactive); with F380Y/beta1 it was 0.0787 (inactive); with F380Y/beta2Delta it was 0.0561 (inactive).

As for `CCN(CC)CCOc1ccc(C(O)(Cc2ccc(Cl)cc2)c2ccc(C)cc2)cc1` (stereo not drawn), the nuclear beta-catenin stimulation is 8.8% (inactive) in test [1] (at 10 µM) and 1.9% in [1] (stimulation, at 2 µM). For the same compound, the insulin secretion stimulation in [2] was 0.1% (inactive). Further, the viability decrease in test [3] was 101% (active). Moreover, in [4], the tube area decrease was 107% (active). For the same compound, the GLP1 secretion stimulation in test [5] was 31.5% (active). Further, the inhibition of viability in test [6] is 102% (active). In addition, the viability decrease (inhibition) is 122% (active) in [7] and 101% (active) in [8].

For `COc1ccc2nc(NC(=O)Nc3ccccc3)sc2c1`, the nuclear beta-catenin stimulation in test [1] (at 10 µM) was 0.5% (inactive); in [1] (stimulation, at 2 µM), 0%. Besides, the insulin secretion stimulation in test [2] is 1.3% (inactive). For the same compound, the viability decrease in [3] is 11.7% (inactive). Besides, in test [4], the tube area decrease is 2.4% (inactive). In test [5], the GLP1 secretion stimulation was -1.4% (inactive). In addition, the inhibition of viability in test [6] is 43% (inactive). For the same compound, the figures for the viability decrease (inhibition) in test [7] and in test [8] were -1.6% (inactive) and 24% (inactive), respectively.

For `CC(C)NCCCC1(C(N)=O)c2ccccc2-c2ccccc21`, the nuclear beta-catenin stimulation in test [1] (at 10 µM) was 3.9% (inactive); in [1] (stimulation, at 2 µM) it was 0.2%. In addition, the insulin secretion stimulation in [2] is 0.2% (inactive). Besides, in [3], the viability decrease was -48.2% (inactive). The tube area decrease in [4] was 24.7% (inactive). Also, in test [5], the GLP1 secretion stimulation was -2.8% (inactive). Besides, in test [6], the inhibition of viability is -11.9% (inactive). For the same compound, the figures for the viability decrease (inhibition) in [7] and in test [8] were 1.7% (inactive) and -17% (inactive), respectively.

Usually inhibition stands for the relative decrease from the control value, in per cent.
